# GDH-TPI inh: inhibits GDH-TPI coupling enzymes, artifact for Mtb FBA screen | GDH-TPI coupled enzyme counterscreen, NADH absorbance | inhibition, % at 4.8 µM | 360,000 tested, 1.2% active | AID 588335; in the data active = inhibition above about 30%;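 also: 0% = DMSO wells and 100% = wells lacking the enzyme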
# FadD28 FP inh: inhibitors of Mycobacterium tuberculosis FadD28 bisubstrate binding; FadD28 bisubstrate probe binding, fluorescence polarization; inhibition, % at 12.5 µM; 360,000 tested, 0.22% active; AID 588549; in the data active = inhibition above about 8.5%, passing the limit was not always enough
# UGM FP inh: blocks M. tuberculosis UGM enzyme. P9WIQ1. purified UGM, fluorescence polarization probe displacement. inhibition, % at 10 µM. 320,000 tested, 0.06% active. AID 504406; in the data active = inhibition above about 10%, passing the limit was not always enough
# Rv3671c inh: inhibitors of M. tuberculosis serine protease Rv3671c. P9WHR9. inhibition, % at 5.96 µM. 320,000 tested, 0.048% active. AID 2606; in the data active = inhibition above about 38%;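 also: extracellular domain of Rv3671c used as enzyme; 0% = enzyme with DMSO and 100% = no enzyme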
# Target sequence (P9WHR9 whole entry, looked up, the tested form may be a part): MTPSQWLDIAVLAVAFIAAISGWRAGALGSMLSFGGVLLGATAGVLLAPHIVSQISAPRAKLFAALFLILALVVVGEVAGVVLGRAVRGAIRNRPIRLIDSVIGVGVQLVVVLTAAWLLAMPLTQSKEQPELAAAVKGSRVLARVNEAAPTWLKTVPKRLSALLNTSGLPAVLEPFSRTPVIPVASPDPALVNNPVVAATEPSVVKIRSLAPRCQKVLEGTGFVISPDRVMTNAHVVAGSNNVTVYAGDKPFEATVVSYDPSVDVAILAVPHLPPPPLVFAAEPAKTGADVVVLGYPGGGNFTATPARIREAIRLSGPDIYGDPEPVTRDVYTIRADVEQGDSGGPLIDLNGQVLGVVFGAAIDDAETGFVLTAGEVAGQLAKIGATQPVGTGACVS
# Mtb FBA inh: inhibits M. tuberculosis FBA enzyme; purified M. tuberculosis FBA, fluorescence read-out; inhibition, % at 1 µM; 360,000 tested, 2.3% active; in the data active = inhibition above about 27%;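 also: 0% = vehicle and 100% = reference inhibitor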
# Mtb hypoxia rep: Mtb hypoxia fluorescent reporter inhibition. fluorescence inhibition, % (no concentration beside the values). AID 1159583. M. tuberculosis hypoxia-regulated fluorescent reporter, fluorescence. 300,000 tested, 0.1% active; in the data active = fluorescence inhibition mostly above about 23%, no sharp cut-off; inactive = mostly below about 17%
# Active calls of the source: *; . = no result given; + = active, no number. Only some compounds are listed: those with a hit (about 3.5% of all), similar ones and a draw of the others.
SMILES,GDH-TPI inh,FadD28 FP inh,UGM FP inh,Rv3671c inh,Mtb FBA inh,Mtb hypoxia rep
CC(C)CC(N)c1csc(Nc2ccc(C(=O)NCCCO)cn2)n1 (stereo not given),34*,-2,.,.,2,.
CCOC(=O)c1ccc(-c2ccc(CO)o2)cc1,19,0,-2,-4,+,10
O=c1cc(-c2ccc(O)cc2)oc2ccc(O)cc12,37*,-1,4,1,4,3
COc1ccc(-c2cc3nnc(-c4ccccc4)nc3s2)cc1,3,1,-3,2,9,.
CC(CCc1ccccc1)=NNC(=O)C(=O)NC(C)c1ccccc1 (stereo not given),.,.,.,.,.,-5
Oc1ccc(C=NNc2nc3ccccc3s2)c(O)c1,32*,6,.,.,-1,18
C=CCOC(=O)C1=CC(c2coc3ccccc3c2=O)C(CCCO)C(OCC)O1 (stereo not given),.,.,.,.,.,6
O=C(NCCNc1ccc(Cl)cc1[N+](=O)[O-])c1ccccc1F,-6,-2,2,4,-5,8
N#Cc1nc(-c2ccccc2F)oc1N1CCN(C(=O)c2ccco2)CC1,12,-4,0,-2,115*,12
CCCCCCC1C(=NO)CCC1C(=O)OC (stereo not given),.,.,.,.,.,4
COc1ccc(/C=N/NC(=O)C2C3CCCCC32C)cc1OC (stereo not given),0,-1,-4,12,2,.
Cc1noc(/C=C/c2ccccn2)c1[N+](=O)[O-],36*,-3,2,0,-3,-1
CN(C)c1ccc(/C=N\Nc2ccccn2)cc1,76*,-1,1,5,2,.
COc1ccc(/C=C(/NC(=O)c2ccccc2)C(=O)NN=Cc2ccncc2)c(OC)c1,.,.,.,.,.,0
COCCn1c(-c2cccs2)nc2nc3ccccc3nc21,19,-3,1,13,+,0
COc1ccc(C(C)=NNc2nc(-c3ccccc3)cc(=O)[nH]2)cc1,.,.,.,.,.,-7
COc1ccc(C(=O)NN=C(C)CC(=O)Nc2ccc3c(c2)OCCO3)c(OC)c1,.,.,.,.,.,4
C/C(=N/Nc1ccccc1C(=O)O)c1cccs1,33*,-1,-2,6,-3,.
Cn1cccc1C=NN1CCN(c2ccccc2)CC1,.,.,.,.,.,3
CCSc1nnc(NC(=O)[C@H](C)N2C(=O)C3CC=CCC3C2=O)s1 (stereo not given in full),-4,-1,-1,0,0,30*
COc1ccc(OC)c(C=Nc2ccccc2-c2nc3ccccc3[nH]2)c1,17,-1,-4,2,+,3
COc1ccc(/C=C2\SC(=O)N(CC(=O)N(C)C3CCS(=O)(=O)C3)C2=O)cc1 (stereo not given),34*,-1,3,-4,4,1
Cn1cc([N+](=O)[O-])c(C(=O)NN=Cc2c[nH]c3ccccc23)n1,.,.,.,.,.,10
CC(=NNC(=O)Cc1csc(N2CCOCC2)n1)c1ccccc1,.,.,.,.,.,14
Cc1cc(C)c(NC(=O)Cn2nnc(C(=O)NCc3ccco3)c2N)c(C)c1,33*,-2,3,-6,7,3
SMILES,GDH-TPI inh,FadD28 FP inh,UGM FP inh,Rv3671c inh,Mtb FBA inh,Mtb hypoxia rep
CC(C)CC(=O)Nc1ccc(-c2cn3cccnc3n2)cc1,24,-1,0,-1,+,-8
CCOC(=O)C1=C(C)NC(=O)NC1c1ccc(N(C)C)cc1 (stereo not given),-4,-3,.,.,1,3
COc1ccc(C=NNS(=O)(=O)c2ccc(C)cc2)cc1,.,.,.,.,.,2
NC(=NOC(=O)CCCOc1ccccc1)c1ccc([N+](=O)[O-])cc1,.,.,.,.,.,-2
Cc1c(C)c2c(OCC(=O)NC3CC3)cc3c(c2oc1=O)CCC(C)(C)O3,13,-1,2,-5,+,.
CC(C)N(C(=O)[C@H]1C[C@H](CC(=O)NCCc2ccccn2)C(=O)N2CCc3c([nH]c4cc(-c5ccco5)ccc34)[C@]12C)C(C)C,3,-3,.,.,22,0
CC(=O)Nc1ccc2c3c(cccc13)C(=O)N(c1ccccc1)C2=O,12,-1,-3,-4,+,5
CC1CN(C(C)CO)C(=O)c2cc(NC(=O)Nc3ccc4c(c3)OCO4)ccc2OC1CN(C)S(C)(=O)=O (stereo not given),.,.,.,.,.,5
Cc1nn(Cc2ccc(Cl)cc2)c(Cl)c1C=NNC(=O)c1cccnc1,.,.,.,.,.,-7
CC(C)Sc1nsc2nc(=O)c(/C=C3\C=Nc4ccccc43)c(N)n12,15,19*,1,-51,-2,2
COc1ccc(-c2cc(C(F)F)n3ncc(C(=O)N4CCCCC4)c3n2)cc1,42*,-1,1,1,26,16
CC(=O)NCc1ccc(S(=O)(=O)NN=Cc2ccc(Br)cc2)cc1,.,.,.,.,.,-1
COc1cc(C(=O)C(O)c2ccc(O)c(OC)c2)ccc1O (stereo not given),26,-4,.,.,-3,-1
COc1cc(OC)cc(-c2c(C#Cc3ccsc3)c3cc(-c4ccc5cc[nH]c5c4)ccc3n2C)c1,33*,-3,-1,-1,19,5
COc1ccc(C(=O)Nc2cnc3ccccn3c2=O)cc1,49*,-1,2,5,-1,-4
O=c1cc(Cl)nc2ccccn12,21,-3,.,.,16,17
CC1CCCC(C)N1N=Cc1ccccc1OC(F)F (stereo not given),.,.,.,.,.,6
Cc1cc(/C=C(\C#N)C(=O)Nc2ccc(F)cc2)c(C)n1-c1ccc(N2CCOCC2)c([N+](=O)[O-])c1,7,-1,2,4,0,2
C1=C(c2ccccc2)Nc2nnnn2C1,0,-1,-1,-1,87*,.
C=CCOc1c(OC)cc(/C=N/Nc2cccc(C(=O)O)c2)c(Br)c1Br,15,16*,2,16,5,.
O=[N+]([O-])c1ccc(NN=Cc2cc(Br)ccc2O)nc1,5,-3,.,.,-7,37*
COc1ccccc1NC(=O)c1sc2nc(Cc3ccccc3)cc(C(F)(F)F)c2c1N,8,1,30*,-2,1,-1
CC(/C=C/c1ccco1)=N/NC(=O)c1ccccc1Cl,32*,0,3,5,-1,.
CC(=O)C(=NNc1cccc(Cl)c1)Sc1cccc2cccnc12,.,.,.,.,.,-3
Cc1ccc(C)c(Oc2coc3cc(OCC(=O)Nc4ccccc4C(C)C)ccc3c2=O)c1,.,.,0,-22,.,15
CCCn1c(=O)c(C(=O)NN=Cc2ccccc2F)c(O)c2ccccc21,.,.,.,.,.,3
Cc1cc(=O)oc2cc(OCC(=O)N3CC[C@@]4(O)CCCC[C@H]4C3)ccc12,24,1,0,4,24,.
